D3 antag: qHTS of D3 Dopamine Receptor Antagonist: qHTS; 360,000 compounds, 2.5% hits; D3R cells, DiscoveRx beta-arrestin luminescence, antagonist mode; active compounds read low; AID 652054, 2013; D(3) dopamine receptor (Homo sapiens), P35462; max response, negative = inhibition, %; in the data active = max response below about -50%; inconclusive = no clear call, values can overlap the other calls; note: % is set by controls: 0 for no effect and ±100 for the full control effect
Target sequence (P35462 whole entry, looked up): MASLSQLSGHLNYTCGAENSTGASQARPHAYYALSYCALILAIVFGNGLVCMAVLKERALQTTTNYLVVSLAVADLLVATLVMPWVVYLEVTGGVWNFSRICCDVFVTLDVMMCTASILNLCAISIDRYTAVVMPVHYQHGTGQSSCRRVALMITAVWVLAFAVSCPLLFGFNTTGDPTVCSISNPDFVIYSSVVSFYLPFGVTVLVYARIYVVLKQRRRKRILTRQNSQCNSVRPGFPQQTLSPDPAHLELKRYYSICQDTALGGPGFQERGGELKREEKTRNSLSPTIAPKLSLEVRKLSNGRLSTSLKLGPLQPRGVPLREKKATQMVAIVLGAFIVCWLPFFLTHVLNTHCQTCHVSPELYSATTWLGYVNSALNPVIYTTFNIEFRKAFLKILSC
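Cells expressing the human receptor were seeded at 1500 cells/well, incubated overnight at 37 degrees C in 5% CO2, then exposed to library compounds with dopamine controls for 90 minutes at 37 degrees C before luminescent detection.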
D3 ag: qHTS of D3 Dopamine Receptor Agonist: qHTS. D3R DiscoveRx beta-arrestin cells, luminescence, 90 min. max activation, %. AID 652048, 2013. 410,000 compounds, 0.58% hits. D(3) dopamine receptor (Homo sapiens), P35462; in the data active = max activation above about 30%; note: 0% is about no effect
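Agonist-mode cell screen: cells plated at 1500/well and incubated overnight at 37 °C, then exposed to library compounds for 90 min at 37 °C. Detection reagent was added for 30–60 min at room temperature, and luminescence was read.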
Nrf2 ARE act: qHTS of Nrf2 Activators; Potency, µM (series often up to 46.1 µM), without a hit: top-dose activation, usual class: activators; AREc32 ARE-luciferase reporter (MCF7-derived line), luminescence, 24 h; 410,000 compounds, 0.31% hits; note: potency is the fitted concentration of half-maximal effect; % of control where 0% means no effect; nearly all actives have a fitted effect of over 65% in size
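ARE activation measured as luciferase luminescence (Steady-Glo, 30 min RT) in AREc32_Fluc cells after 24 hr compound exposure at 37 deg C, 5% CO2; cells seeded overnight at 1000/well in OPTI-MEM, 5% FBS.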
GRP78 ERSR act: qHTS for Inducers of the Endoplasmic Reticulum Stress Response (ERSR) in Human Glioma: qHTS. U87-MG GRP78 promoter luciferase reporter, 16 h. Potency, µM, for inactives: at the highest dose activation, usual class: activators. 420,000 compounds, 0.02% hits; note: potency is the fitted concentration of half-maximal effect; series mostly up to about 76 µM; % of control where 0% means no effect; nearly all actives have a fitted effect of over 35% in size
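ERSR induction read as luciferase luminescence (Bright-Glo, 10 min at room temperature) in stably transfected human U87-MG glioma cells exposed to compounds for 16 h, using GRP78 as sensor.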
* = called active by the depositor; ? = inconclusive; · = no result given; [ ] = dose if it differs, or a comment. This is a sample that favours compounds with a hit; in the whole collection about 3% have one here. Unless noted, calls come from the whole dose curve; as a rule, active = well fitted curve in the direction sought with a large enough effect; inconclusive = small, poorly fitted or top-dose-only effect, or another doubt; inactive = no such curve, though single readings can be large; an effect the other way counts as inactive or inconclusive.

SMILES	D3 antag	D3 ag	Nrf2 ARE act	GRP78 ERSR act
COc1ccc(NC(=O)Cc2ccccc2)cn1	5	1	0%	-1%
CCOC(=O)c1ccccc1NC(=O)c1c(C)oc2ncnc(N3CCOCC3)c12	·	-4	1%	-2%
O=C(/C=C/c1ccncc1)c1ccc(NC(=O)c2ccccc2F)cc1	-67*	-24	?	-17%
O=C(CSc1nc2c([nH]c3ccccc32)c(=O)n1-c1ccccc1)NCC1CCCO1 (configuration not stated)	-84*	-23	-1%	4%
CC(C)(C)NCCOCCOc1ccccc1-c1ccccc1	9	-37	2%	-4%
CCOc1ccc(NS(=O)(=O)c2ccc3[nH]cc(C(=O)NCC4CCCO4)c(=O)c3c2)cc1 (configuration not stated)	-55*	-2	-1%	-3%
COc1ccc(-c2nnc3ccc(SC)nn23)cc1	-86*	14	1%	-1%
C[C@@H]1[C@H](c2ccccc2)OCCS(=O)(=O)N1Cc1ccccc1F	·	·	·	-2%
Brc1ccccc1OCCCCn1cnc2ccccc21	-9	1	6%	5%
O=C(Nc1ncnc2sc3c(c12)CCCCC3)c1ccccc1	18	0	0%	0%
CC(=O)Nc1ccc(NC(=O)c2nc(S(=O)(=O)Cc3cccc(C)c3)ncc2Cl)cc1	-75*	-28	-2%	-19%
O=C(NCCN1CCCCC1)c1cc2ccccc2[nH]1	-72*	-15	-1%	-4%
CCOC(=O)N1CCC(Nc2c(OCC)c(=O)c2=O)CC1	23	-2	-1%	0%
Cc1cc2ccccc2c(=O)n1CC(=O)NCC(=O)N1CCN(c2ccccc2)CC1	-52*	-8	-1%	-3%
C=CCn1c(CCNC(=O)c2ccc(Cl)c(Cl)c2)nnc1SCCOc1ccc(OC)cc1	6	-15	5%	-4%
Cc1cc(C(=O)COC(=O)C2=NNC(=O)CC2)c(C)n1-c1cccc(C(F)(F)F)c1	20	41*	-1%	-5%
COC(=O)c1c(OCc2ccccn2)cc(=O)n2c1CCN(Cc1ccc3nsnc3c1)CC2	·	·	·	-5%
COC(=O)c1cc(NC(=O)c2cccc(C(F)(F)F)c2)c(=O)oc1C/C=N/OCc1cccc(Cl)c1Cl	14	1	13µM*	-4%
O=c1c2ccccc2sn1-c1ccc(Cl)c(S(=O)(=O)N2CCOCC2)c1	·	·	·	-6%
Cc1ccc(S(=O)(=O)c2nc(-c3ccccc3)oc2SCC(=O)NC2CCCCC2)cc1	·	64*	0%	-4%
O=c1cc(/C=C/c2ccc([N+](=O)[O-])cc2)c2ccccc2[nH]1	·	·	·	-4%
COc1ccc(NS(=O)(=O)c2ccc(N/N=C(\C)c3ccncc3)c([N+](=O)[O-])c2)cc1	-65*	-12	0%	-5%
CN(C1=C(NC(=O)c2ccccc2)C(=O)c2ccccc2C1=O)C1CCS(=O)(=O)C1 (configuration not stated)	-54*	-13	-2%	-11%
CC(C)CNC(=S)NC1CC2CCCC(C1)N2Cc1cccs1 (configuration not stated)	-76*	-29	-1%	-2%
COc1ccc(CC2(CO)CCN(CC3=Cc4cc(Cl)ccc4OC3)CC2)cc1	-75*	-13	2%	-3%
SMILES	D3 antag	D3 ag	Nrf2 ARE act	GRP78 ERSR act
CC(=O)Nc1ccc(/C=C/c2sc3ccccc3[n+]2CCCCI)cc1	·	·	·	-4%
N#Cc1ccc(NC(=O)COc2ccccc2C(=O)Nc2ccccc2)cc1	·	·	·	0%
CCN(CC)CCNC(=O)c1ccc(Cl)c(S(=O)(=O)Nc2ccc(Cl)cc2)c1	-56*	-18	0%	-5%
Cc1cccc2c(C(O)c3cn(C)c4ccccc34)c[nH]c12 (configuration not stated)	·	·	·	2%
O=C1OC2(c3ccc(O)cc3Oc3cc(O)ccc32)c2ccccc21	·	30*	·	1%
OC[C@H]1OC(O)[C@@H](O)[C@@H](O)[C@H]1O (some centres not stated)	·	·	·	-3%
Cc1cc(C)nc(SCc2cc(=O)c(OC(=O)c3cccc([N+](=O)[O-])c3)co2)n1	68	111*	-1%	-4%
O=C(Nc1ccccc1Oc1cccnc1)C1CCCN(Cc2ccccc2O)C1 (configuration not stated)	14	10	4%	0%
COc1cc(CN(C(=O)COc2ccc(Cl)cc2)c2ccccn2)cc(OC)c1OC	·	-8	4%	2%
COc1ccc(NC(=O)Nc2cccc3ccccc23)c(OC)c1	-1	-6	-2%	0%
OCCN1CCN(Cc2ccc3c(c2)CN(Cc2cccn2-c2ccccn2)CCO3)CC1	·	·	·	-3%
Cc1ccc(S(=O)(=O)N(C)c2ccc(C(=O)NCC(c3ccco3)N3CCCC3)cc2)cc1 (configuration not stated)	-28	-1	11%	-1%
COc1cccc(CNC(=O)c2c(OC)cc(=O)n3c2CCN(C(=O)c2cc(F)cc(F)c2)CC3)c1	·	·	·	-5%
CCOc1ccc(-c2cc(C(=O)NCCCOC)c3c(-c4ccc(CC)cc4)[nH]nc3n2)cc1	·	-8	0%	-1%
Cc1cccc(NC(=O)N2CCC(N3CCN(Cc4ccccc4)C(=O)C3=O)CC2)c1C	·	-6	-1%	-3%
C=C(C)Cn1c2ccc(NC(=S)NCc3ccccc3F)cc2c(=O)n1C	-52*	-12	4%	-2%
O=C(/C=C/c1ccccc1)NC(=S)NNC(=O)c1cccnc1	?	11	3%	-3%
CNC(=O)COC(=O)c1ccccc1C(=O)c1ccc(Cl)c([N+](=O)[O-])c1	-61*	0	-1%	1%
Cc1occc1C(=O)N/N=C/C(Br)=C\c1ccccc1	9	6	14µM*	-2%
COC(=O)C1=C(C(=O)c2ccccc2)C(c2cccs2)n2nnnc2N1 (configuration not stated)	-60*	0	0%	0%
O=C(NC(=O)N1CCN(c2cccc(Cl)c2)CC1)c1ccccc1	-72*	-25	0%	-2%
COCCNC(=O)c1ccc(-n2c(-c3ccccc3)cc3c2CCCCC3)cc1	·	-18	16µM*	2%
CCCOc1cccc(C(=O)Nc2ccc(-c3nc4ccccc4o3)cc2)c1	·	8	-1%	-1%
Cc1ccc(OCCN2CCN(C(=O)CCC(=O)Nc3nnc(CC(C)C)s3)CC2)cc1	10	72*	2%	-9%
C=CCn1c(-c2ccccc2)c[nH]c1=S	-68*	-3	11%	11%
SMILES	D3 antag	D3 ag	Nrf2 ARE act	GRP78 ERSR act
CN(C)CCCN(C(=O)c1ccc2c(c1)CCCC2)c1nc2ccc(Cl)cc2s1	-88*	-10	-2%	-13%
COc1cc(=O)n2c(c1C(=O)N(C)Cc1nonc1C)CCN(C(=O)c1cccc(C)c1C)CC2	·	·	·	0%
O=C(Nc1ccccn1)Nc1ccccc1[N+](=O)[O-]	-27	-3	4µM*	8%
O=C(O)c1cc(-n2nnnc2SCc2ccc([N+](=O)[O-])cc2)ccc1Cl	-54*	-7	-2%	-3%
Cn1cnc([N+](=O)[O-])c1NC(C)(C)C	7	-1	0%	-3%
CCN(CC)CCNc1cccc2sc3ccccc3c(=O)c12	-28	-12	3%	-4%
